Source: PubChem BioAssay (National Center for Advancing Translational Sciences (NCATS))
HP1b chromo inh – HTS for Inhibitors of HP1-beta Chromodomain Interactions with Methylated Histone Tails; AID 540317, 2011; 390,000 compounds, 0.56% hits; AlphaScreen HP1-beta / biotin-H3K9me3 peptide binding; Chromobox protein homolog 1 (Homo sapiens), P83916; Potency, µM (highest dose often 114 µM), without a hit: top-dose activity change, negative = inhibition, hits mostly inhibitors; further: potency means the concentration at half of the fitted maximal effect; nearly all actives have a fitted effect of over 70% in size
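Compound inhibition of the preformed complex between 50 nM HP1-beta and 50 nM biotinylated H3K9me3 peptide was read by AlphaScreen. Buffer was PBS pH 7.4 with 0.01% Tween-20. Incubations ran 30 min at room temperature, with 10 ug/mL donor/acceptor beads.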
PI5P4Ka inh – qHTS for Inhibitors of phosphatidylinositol 5-phosphate 4-kinase (PI5P4K) | Phosphatidylinositol 5-phosphate 4-kinase type-2 alpha (Homo sapiens), P48426 | PI5P4Kalpha enzyme, ADP-Glo luminescence, 60 min; active compounds read low | max response, % | 330,000 compounds, 1.2% hits | AID 652105, 2013; active means max response of -50% or lower; inconclusive means between -30% and -50%; inactive means -30% or higher; further: value at the top dose of about 77 µM; on the % scale 0 is the no-effect control and ±100 the full control effect
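Single end-point luminescence (ADP-Glo) quantified ADP from PI5P4Kalpha turnover; ATP 5 microM final, 1 h at RT, 0.1% CHAPS and 0.28 mM EGTA in HEPES pH 7.4.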
PLK1 PBD block – qHTS for Inhibitors of PLK1-PDB (polo-like kinase 1 - polo-box domain): Primary Screen. Potency, µM, for the others: max response, negative = inhibition, actives largely listed as inhibitors. Serine/threonine-protein kinase PLK1 (Homo sapiens), P53350. AID 720504, 2013. 360,000 compounds, 2.8% hits. Plk1 PBD binding of FITC phosphopeptide, fluorescence polarization; further: potency means the concentration at half of the fitted maximal effect; series mostly up to about 57 µM; on the % scale 0 is the no-effect control and ±100 the full control effect; nearly all actives have a fitted effect of over 65% in size
JMJD2A Tudor inh – qHTS Assay for Inhibitors of JMJD2A-Tudor Domain | AlphaScreen JMJD2A-Tudor / H3K4me3 peptide binding | 390,000 compounds, 4.4% hits | AID 504339, 2011 | Potency, µM (highest dose often 114 µM), without a hit: at the highest dose activity change, negative = inhibition, most hits filed as inhibitors; further: potency means the concentration at half of the fitted maximal effect; on the % scale 0 is the no-effect control and ±100 the full control effect; nearly all actives have a fitted effect of over 50% in size
G9a inh – qHTS Assay for Inhibitors of Histone Lysine Methyltransferase G9a. G9a H3K9 monomethylation, AlphaScreen, 2 h. Potency, µM (series often up to 102 µM), inactives show at the top dose activity, negative = inhibition, usual class: inhibitors. Histone-lysine N-methyltransferase EHMT2 (Homo sapiens), Q96KQ7. 350,000 compounds, 8.8% hits; further: potency means the concentration at half of the fitted maximal effect; on the % scale 0 is the no-effect control and ±100 the full control effect; nearly all actives have a fitted effect of over 75% in size
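G9a (20 nM) was preincubated 15 min with compound, then reacted 2 h at room temperature with 500 nM biotin-H3K9 peptide and 20 µM SAM. Monomethyl-H3K9 detected by AlphaScreen using anti-H3K9me1 antibody.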
BAZ2B block – qHTS Assay for Inhibitors of BAZ2B; 360,000 compounds, 4.4% hits; AlphaScreen BAZ2B-H3K14Ac peptide displacement; Bromodomain adjacent to zinc finger domain protein 2B (Homo sapiens), Q9UIF8; Potency, µM (highest dose often 114 µM), without a hit: at the top dose activity change, negative = inhibition, usual class: inhibitors; further: potency means the concentration at half of the fitted maximal effect; on the % scale 0 is the no-effect control and ±100 the full control effect; nearly all actives have a fitted effect of over 60% in size
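In this displacement format the biotinylated H3(5-23) peptide acetylated at Lys14 serves as ligand at 50 nM, with BAZ2B at 50 nM in PBS pH 7.4 containing 0.01% Tween-20. Donor and acceptor beads are 10 ug/mL final.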
TbPYK inh – qHTS of Trypanosoma Brucei Inhibitors: Confirmatory Assay for Cherry-picked Compounds; shares compounds with PLK1 PBD block; recombinant TbPYK, Kinase-Glo ATP luminescence; Potency, µM (series often up to 76.9 µM), inactives show top-dose activity change, negative = inhibition, actives largely listed as inhibitors; 890 compounds, 67% hits; further: potency means the concentration at half of the fitted maximal effect; on the % scale 0 is the no-effect control and ±100 the full control effect; nearly all actives have a fitted effect of over 70% in size
TbPYK ADP-Glo – qHTS of Trypanosoma Brucei Inhibitors: Orthogonal Assay for Cherry-picked Compounds. 890 compounds, 62% hits. shares compounds with PLK1 PBD block. AID 720584, 2013. Potency, µM (doses to about 76.9 µM), without a hit: top-dose activity change, negative = inhibition, hits mostly inhibitors. recombinant TbPYK, ADP-Glo luminescence, 60 min; further: potency means the concentration at half of the fitted maximal effect; on the % scale 0 is the no-effect control and ±100 the full control effect; nearly all actives have a fitted effect of over 75% in size
An asterisk follows results filed as active; ? = inconclusive; / = no result shown; [ ] = remark or other dose. Rows were chosen to be rich in hits. Some 12% of all compounds tested hit in one or more screens of this group. Unless noted, the call rests on the fitted dose curve; in most records, active means well fitted curve in the direction sought with a large enough effect; inconclusive means small, poorly fitted or top-dose-only effect, or another doubt; inactive means no such curve, though single readings can be large; an effect the other way counts as inactive or inconclusive.

SMILES	HP1b chromo inh	PI5P4Ka inh	PLK1 PBD block	JMJD2A Tudor inh	G9a inh	BAZ2B block	TbPYK inh	TbPYK ADP-Glo
CCCCC(=O)O[C@]1(C(=O)CO)[C@H](C)C[C@H]2[C@@H]3CCC4=CC(=O)C=C[C@]4(C)[C@@]3(F)[C@@H](O)C[C@@]21C	/	/	/	/	29.3%[59 µM]	/	/	/
CC1CCCN(C(=O)c2nn(C)c3c2CSc2ccccc2-3)C1 (configuration not stated)	15.3%	7.5	?	?	/	2.1%	7.94µM*	10µM*
COc1ccc(OC)c(-n2c(=S)[nH]c3c(sc(=S)n3-c3ccccc3)c2=O)c1	32.3%	-14.3	-6.8%	?	14.4%[59 µM]	-27.2%	15.8µM*	15.8µM*
CCOC(=O)N1CCN(S(=O)(=O)c2ccc(C(=O)NNc3nc4c(C)cccc4s3)cc2)CC1	-4.4%	-12.1	-2.5%	?	35.5µM*	?	?	?
O=C(Nc1nc2ccsc2c(=O)s1)c1ccc(F)cc1Cl	-19.1%	-8.4	-11.5%	?	-7.7%	-5.1%	/	/
COc1ccc(N(CC(=O)N2CCN(c3cccc(OC)c3)CC2)S(=O)(=O)c2c(C)noc2C)cc1	12.1%	/	/	-30.0%	-4.0%[59 µM]	/	/	/
Cc1ccc(C(=O)CSc2ncnc3sc4c(c23)CCCC4)cc1	24.3%	/	-8.9%	3.5%	-8.8%	-2.3%	/	/
O=c1nccc(N/N=C/c2ccccc2O)[nH]1	25.1%[57 µM]	-24.5	?	?	39.7%	50.1µM*	?	4.0%
CCCCn1cc(S(=O)(=O)c2ccc(Cl)cc2)c(=O)c2cc(F)c(N3CCCCC3)cc21	16.1%	/	/	-11.6%	5.6%[59 µM]	0.2%	/	/
